Measurements reported in PubChem BioAssay (NCATS).
Inconclusive results are not listed. Activity calls are given as the source filed them. Unless noted, calls come from the whole dose curve; as a rule, active = well fitted curve in either direction with a large enough effect (not every such curve was filed as active); inconclusive = small, poorly fitted or top-dose-only effect, or another doubt; inactive = flat fitted curve, though single readings scatter.

What was measured:
[1] = target: Lysosomal acid glucosylceramidase (Homo sapiens) (UniProt P04062); assay: Glucocerebrosidase-p2 (AID 348; in the data active = potency below about 10 µM; note: potency is the fitted concentration of half-maximal effect); settings: purified GBA, blue fluorogenic substrate, 40 min
Chain of Lysosomal acid glucosylceramidase (Homo sapiens) (P04062 whole entry, looked up): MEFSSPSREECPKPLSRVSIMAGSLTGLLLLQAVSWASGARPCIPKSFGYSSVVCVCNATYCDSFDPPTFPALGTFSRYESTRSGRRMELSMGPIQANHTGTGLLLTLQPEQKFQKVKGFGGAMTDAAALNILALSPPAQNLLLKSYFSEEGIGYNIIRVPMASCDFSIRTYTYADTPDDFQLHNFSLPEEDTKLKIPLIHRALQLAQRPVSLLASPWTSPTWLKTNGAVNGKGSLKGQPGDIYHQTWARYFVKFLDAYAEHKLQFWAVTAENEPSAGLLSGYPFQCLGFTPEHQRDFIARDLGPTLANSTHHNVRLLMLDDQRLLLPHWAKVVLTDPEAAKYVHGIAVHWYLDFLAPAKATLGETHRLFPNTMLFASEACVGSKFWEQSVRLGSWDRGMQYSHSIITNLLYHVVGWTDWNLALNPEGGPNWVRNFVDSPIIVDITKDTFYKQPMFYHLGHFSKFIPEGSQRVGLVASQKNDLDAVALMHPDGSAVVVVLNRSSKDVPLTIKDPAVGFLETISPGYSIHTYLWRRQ
In short: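 Normal human glucocerebrosidase (0.2 nM) with blue fluorogenic substrate (80 uM final) in citrate/phosphate pH 5.9 with 10mM sodium taurocholate, 0.01% tween-20; 40 min RT, NaOH/glycine stop; fluorescence Ex 365/Em 440; AC50 from a titration from 0.6 nM upwards.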

[2] = AP1 Signaling Pathway (AID 357); settings: ME-180 AP-1-bla reporter, EGF-induced, beta-lactamase ratio, 5 h; at 7.69 µM (top of the series) unless noted;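 note: ME-180 reporter cells stimulated with EGF at its EC50 level; % is set by controls: 0 for no effect and ±100 for the full control effect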
In short: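 First, ME-180 AP-1-bla cells were cultured overnight at 37 °C in low-serum Opti-MEM. Next, titrated compounds with EC50 EGF were incubated 5 hours. Finally, CCF4 was added for 2.5 hours and the 460/530 nm ratio recorded.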

[3] = target: Cytochrome P450 1A2 (Homo sapiens) (UniProt P05177); assay: p450-cyp1a2 (AID 410; calls by dose curve; note: potency is the fitted concentration of half-maximal effect;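 for activity change, negative = inhibition: -100% = full effect of reference inhibitor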); settings: recombinant CYP1A2, luciferin-ME demethylation, luminescence; series mostly up to 11.4 µM
Chain of Cytochrome P450 1A2 (Homo sapiens) (P05177 whole entry, looked up): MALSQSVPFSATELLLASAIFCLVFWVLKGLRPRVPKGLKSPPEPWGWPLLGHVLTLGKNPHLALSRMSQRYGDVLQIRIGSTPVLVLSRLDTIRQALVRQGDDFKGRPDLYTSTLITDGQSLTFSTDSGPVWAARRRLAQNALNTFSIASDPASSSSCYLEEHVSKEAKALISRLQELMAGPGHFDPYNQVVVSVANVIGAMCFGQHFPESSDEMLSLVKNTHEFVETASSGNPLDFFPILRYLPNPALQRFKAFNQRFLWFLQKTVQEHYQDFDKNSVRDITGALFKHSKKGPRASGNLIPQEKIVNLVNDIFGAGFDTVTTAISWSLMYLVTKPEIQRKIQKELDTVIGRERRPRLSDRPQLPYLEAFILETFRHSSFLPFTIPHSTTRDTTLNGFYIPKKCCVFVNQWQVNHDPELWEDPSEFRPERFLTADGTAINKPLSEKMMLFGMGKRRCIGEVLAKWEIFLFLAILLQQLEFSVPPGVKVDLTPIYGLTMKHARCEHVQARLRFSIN
In short: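 20nM CYP1A2, 100uM Luciferin-ME (=Km), 100mM KPO4; cpd 10 min RT; +NADPH regen, 60 min RT; stop/detect 20 min; luminescence. Normalized to furafylline 57 uM = full inhibition.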

[4] = NFAT Signaling Pathway (AID 444); settings: Jurkat NFAT-bla M1, carbachol, beta-lactamase ratio, 5 h; at 7.69 µM (top of the series) unless noted;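 note: carbachol stimulus at about its EC50 of 1 µM final; % is set by controls: 0 for no effect and ±100 for the full control effect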
In short: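 Read-out: CCF4 FRET ratio (460 nm/530 nm) after 1 h RT dye loading, used for %activity and AC50 from titration series. Cells: Jurkat NFAT-β-lactamase/M1 line, treated with compound plus 1 uM carbachol for 5 h, 37 °C.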

[5] = Stat Signaling Pathway (AID 446); settings: ME-180 (cervical carcinoma) SIE beta-lactamase reporter, IL-6 stimulated, 5 h; at 7.69 µM (top of the series) unless noted;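 note: ME-180 cervical cancer cells given 40 pM IL-6 alongside compound; SIE-controlled beta-lactamase reporter measured as 460/530 nm FRET emission ratio; % is set by controls: 0 for no effect and ±100 for the full control effect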
In short: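 FRET read-out (405 nm excitation, 460/530 nm emission) of a beta-lactamase reporter under a STAT-inducible element in ME-180 cervical carcinoma cells. Cells with compound receive 40 pM IL-6 for 5 h. Values are normalised to AC90 stimulation and AC90 JAK-inhibitor controls.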

[6] = target: Glucocorticoid receptor (Homo sapiens) (UniProt P04150); assay: GR-GFP Redistribution (AID 450;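 active = compounds whose dose series gives a full or clear partial fitted curve of increased nuclear translocation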; note: potency is the fitted concentration of half-maximal effect); settings: U2OS GR-GFP nuclear translocation, laser cytometry, 2 h
Chain of Glucocorticoid receptor (Homo sapiens) (P04150 whole entry, looked up, the tested form may be a part): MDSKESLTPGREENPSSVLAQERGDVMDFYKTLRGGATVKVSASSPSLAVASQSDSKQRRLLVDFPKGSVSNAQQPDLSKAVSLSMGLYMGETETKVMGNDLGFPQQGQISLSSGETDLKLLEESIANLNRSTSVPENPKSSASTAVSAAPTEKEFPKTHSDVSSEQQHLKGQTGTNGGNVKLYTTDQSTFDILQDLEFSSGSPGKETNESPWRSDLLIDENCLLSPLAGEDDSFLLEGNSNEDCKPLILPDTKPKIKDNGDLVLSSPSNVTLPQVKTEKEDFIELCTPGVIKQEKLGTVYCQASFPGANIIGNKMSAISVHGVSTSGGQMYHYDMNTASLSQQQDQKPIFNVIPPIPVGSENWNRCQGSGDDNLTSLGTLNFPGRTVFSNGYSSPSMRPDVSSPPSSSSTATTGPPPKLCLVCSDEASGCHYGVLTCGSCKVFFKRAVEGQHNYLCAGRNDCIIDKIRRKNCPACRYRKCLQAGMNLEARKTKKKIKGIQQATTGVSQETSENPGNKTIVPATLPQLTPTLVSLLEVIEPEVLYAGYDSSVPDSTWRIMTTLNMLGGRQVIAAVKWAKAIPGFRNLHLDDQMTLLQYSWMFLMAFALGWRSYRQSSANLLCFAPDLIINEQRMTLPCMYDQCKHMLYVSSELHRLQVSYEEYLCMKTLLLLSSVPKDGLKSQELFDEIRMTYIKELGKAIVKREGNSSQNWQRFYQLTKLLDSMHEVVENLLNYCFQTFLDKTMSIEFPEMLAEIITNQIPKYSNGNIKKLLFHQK

[7] = target: Glucocorticoid receptor (Homo sapiens) (UniProt P04150); assay: GR-EFC Redistribution (AID 451; calls by dose curve; note: potency is the fitted concentration of half-maximal effect); settings: CHO-K1 GR-EFC translocation, beta-gal luminescence, 2 h
In short: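 Translocation of GR-ED fusion to nuclear EA restores b-gal, read by luminescence after 1 h room-temperature detection. Engineered CHO-K1 biosensor cells, 1,000/well, exposed 2 h at 37 C to titrations up to 46 uM final.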

[8] = target: Mitogen-activated protein kinase 10 (Mus musculus) (UniProt Q61831); assay: JNK3 AlphaScreen Assay (AID 530); settings: JNK3 lysate, c-Jun phosphorylation; series mostly up to 11.4 µM;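 note: kinase came from lysate of stimulated human HepG2 cells; signal reports phosphorylation of biotinylated GST-cJun 1-79 at Ser73 with 10 µM ATP; % is set by controls: 0 for no effect and ±100 for the full control effect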
In short: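 Kinase buffer: 20 mM Tris-HCl pH 7.6, 10 mM MgCl2, 1 mM DTT, 0.1 mM Na3VO4, 0.01% Tween-20; ATP 10 uM. Substrate biotin-GST-cJun(1-79), enzyme from activated HepG2 lysates. Detection by Ser73 phospho-antibody AlphaScreen.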

[9] = target: 3',5'-cyclic-AMP phosphodiesterase 4B (Homo sapiens) (UniProt Q07343); assay: qHTS Assay for Inhibitors of PDE-IV (AID 607; active = well fitted activation curve with a large enough effect in the main read-out, with a control signal flat, not every such curve was filed as active; note: % of control where 0% means no effect); settings: HEK293 ACTOne CNG channel cells, membrane potential fluorescence; series mostly up to 22.9 µM
Chain of 3',5'-cyclic-AMP phosphodiesterase 4B (Homo sapiens) (Q07343 whole entry, looked up): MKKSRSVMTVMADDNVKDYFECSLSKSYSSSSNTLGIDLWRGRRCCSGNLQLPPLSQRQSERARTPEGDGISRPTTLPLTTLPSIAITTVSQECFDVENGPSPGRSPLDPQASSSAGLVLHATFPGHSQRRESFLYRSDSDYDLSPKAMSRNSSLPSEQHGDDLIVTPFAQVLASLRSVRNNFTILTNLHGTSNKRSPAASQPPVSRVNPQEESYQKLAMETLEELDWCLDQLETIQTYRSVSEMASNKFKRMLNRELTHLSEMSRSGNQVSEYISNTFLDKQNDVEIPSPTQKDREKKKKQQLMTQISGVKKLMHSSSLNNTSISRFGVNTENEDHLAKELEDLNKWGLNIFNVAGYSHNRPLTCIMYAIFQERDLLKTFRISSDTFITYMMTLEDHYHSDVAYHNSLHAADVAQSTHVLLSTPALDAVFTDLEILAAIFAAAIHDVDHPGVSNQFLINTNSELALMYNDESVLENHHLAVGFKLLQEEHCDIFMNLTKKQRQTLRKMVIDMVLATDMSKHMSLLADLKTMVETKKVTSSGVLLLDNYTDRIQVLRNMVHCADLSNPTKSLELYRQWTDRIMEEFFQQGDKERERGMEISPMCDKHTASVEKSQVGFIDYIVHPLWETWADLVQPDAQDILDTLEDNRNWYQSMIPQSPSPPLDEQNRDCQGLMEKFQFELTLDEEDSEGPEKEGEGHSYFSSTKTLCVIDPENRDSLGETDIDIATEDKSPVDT
In short: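 Cell-based read-out of cAMP via a modified cyclic nucleotide-gated channel and membrane potential dye (535/590 nm) in HEK293 cells expressing PDE4 endogenously. Compounds tested up to 22.9 uM final; 100 uM RO 20-1724 reference.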

CC(=NC1CCCCC1)c1ccccc1O
inactive: Potency [1] > 11.4 µM | activity change, negative = inhibition [2] 6.06% | Potency [3] | activity change, negative = inhibition [4] 16.7% | activity, negative = inhibition [5] 11% | Potency [6] > 46 µM | Potency [7] > 9.22 µM | Potency [8] | Potency [9]

NC(N)=Nc1ccc(-c2ccc(N=C(N)N)cc2)cc1
inactive: Potency [1] > 11.4 µM | activity change, negative = inhibition [2] 1.56% | Potency [3] | activity change, negative = inhibition [4] 4.39% | activity, negative = inhibition [5] 0.358% | Potency [6] > 46 µM | Potency [7] > 9.22 µM | Potency [8] | Potency [9]

CN(CC(=O)O)Cc1c(O)c(Cl)cc(Cl)c1Cl
inactive: Potency [1] > 11.4 µM | activity change, negative = inhibition [2] -1.4% | activity change, negative = inhibition [3] -1% [at 2.29 µM] | activity change, negative = inhibition [4] 11.2% | activity, negative = inhibition [5] 4.84% | Potency [6] > 46 µM | Potency [7] > 9.22 µM | Potency [8] | Potency [9]

NS(=O)(=O)c1ccc(NCc2nc3ccccc3[nH]2)cc1
inactive: Potency [1] > 11.4 µM | activity change, negative = inhibition [2] 2.25% | activity change, negative = inhibition [3] -18.8% [at 2.29 µM] | activity change, negative = inhibition [4] 8.2% | activity, negative = inhibition [5] 9.55% | Potency [6] > 46 µM | Potency [7] > 9.22 µM | Potency [8] | Potency [9]

NC(=S)SCCC(=O)O
active: Potency [3] 1.58 µM
inactive: Potency [1] > 11.4 µM | activity change, negative = inhibition [2] 11.1% | activity change, negative = inhibition [4] 14.5% | activity, negative = inhibition [5] 14.5% | Potency [6] > 46 µM | Potency [7] > 9.22 µM | Potency [8] | Potency [9]

Nc1nc2c(c(=O)[nH]1)N[C@H](CCNc1ccc(C(=O)O)cc1)CN2
inactive: Potency [1] > 11.4 µM | activity change, negative = inhibition [2] -0.0764% | Potency [3] | activity change, negative = inhibition [4] 14.5% | activity, negative = inhibition [5] -3.77% | Potency [6] > 46 µM | Potency [7] > 9.22 µM | Potency [8]

c1cc(NNc2cccc(-c3nn[nH]n3)c2)cc(-c2nn[nH]n2)c1
inactive: Potency [1] > 11.4 µM | activity change, negative = inhibition [2] 5.72% | activity change, negative = inhibition [3] -15.5% [at 2.29 µM] | activity change, negative = inhibition [4] 2.46% | activity, negative = inhibition [5] 2.5% | Potency [6] > 46 µM | Potency [7] > 9.22 µM | Potency [8] | Potency [9]

Nc1nc(N)c(CCCCc2ccccc2)c(N)n1
inactive: Potency [1] > 11.4 µM | activity change, negative = inhibition [2] 17.9% | activity change, negative = inhibition [3] -0.2% [at 2.29 µM] | activity change, negative = inhibition [4] 2.59% | activity, negative = inhibition [5] 1.49% | Potency [6] > 46 µM | Potency [7] > 9.22 µM | Potency [8] | Potency [9]

C#CCSc1n[nH]c(-c2ccco2)n1
active: Potency [3] 2 µM
inactive: Potency [1] > 11.4 µM | activity change, negative = inhibition [2] -2.21% | activity change, negative = inhibition [4] 15.4% | activity, negative = inhibition [5] -3.07% | Potency [6] > 46 µM | Potency [7] > 9.22 µM | Potency [8] | Potency [9]

CN(C)CCCn1c2ccccc2c2cnccc21
inactive: Potency [1] > 11.4 µM | activity change, negative = inhibition [2] 1.6% | activity change, negative = inhibition [3] -20% [at 2.29 µM] | activity change, negative = inhibition [4] 2.32% | activity, negative = inhibition [5] 13.9% | Potency [6] > 46 µM | Potency [7] > 9.22 µM | Potency [8] | Potency [9]

C[C@]12CCC3c4ccc(OCC(=O)O)cc4CCC3C1CCC2=O (stereo not given in full)
inactive: Potency [1] > 11.4 µM | activity change, negative = inhibition [2] 6.42% | activity change, negative = inhibition [3] 0.7% [at 2.29 µM] | activity change, negative = inhibition [4] -1.29% | activity, negative = inhibition [5] 9.48% | Potency [6] > 46 µM | Potency [7] > 9.22 µM | Potency [8] | Potency [9]

C=C(C)CNCCN
inactive: Potency [1] > 11.4 µM | activity change, negative = inhibition [2] 0.933% | activity change, negative = inhibition [3] 2.2% [at 2.29 µM] | activity change, negative = inhibition [4] 17.5% | activity, negative = inhibition [5] 8.28% | Potency [6] > 46 µM | Potency [7] > 9.22 µM | Potency [8] | Potency [9]

Cc1[nH]c2ccccc2c1-c1cc(-c2cc(-c3c(C)[nH]c4ccccc34)nc(N)n2)nc(N)n1
active: Potency [3] 0.398 µM
inactive: Potency [1] > 11.4 µM | activity change, negative = inhibition [2] -6.63% | activity change, negative = inhibition [4] 1.59% | activity, negative = inhibition [5] -4.41% | Potency [6] > 46 µM | Potency [7] > 9.22 µM | Potency [8] | Potency [9]

N[C@@](CC(=O)O)(Cc1ccccc1)C(=O)O
inactive: Potency [1] > 11.4 µM | activity change, negative = inhibition [2] -6.1% | activity change, negative = inhibition [3] -13.4% [at 2.29 µM] | activity change, negative = inhibition [4] 0.819% | activity, negative = inhibition [5] 6.06% | Potency [6] > 46 µM | Potency [7] > 9.22 µM | Potency [8] | Potency [9]
